Screens: PubChem BioAssay, several laboratories
Compounds with a hit are over-represented: about 2.3% of the library has one in this group of screens.
Mcl1 Bid PPI – disrupts binding of human Mcl-1 to Bid peptide; Q07820; TR-FRET Mcl-1/Bid-Dy647 peptide binding, 1536-well; inhibition, % at 21.7 µM; 0.97% of 220,000 active;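 active means compounds that cut the binding signal by more than half at the single screening dose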;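 further: His-tagged Mcl-1 with europium anti-His antibody binding Bid BH3 peptide; 0% = Mcl-1 plus peptide wells and 100% = peptide-only wells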
Target sequence (Q07820 whole entry, looked up): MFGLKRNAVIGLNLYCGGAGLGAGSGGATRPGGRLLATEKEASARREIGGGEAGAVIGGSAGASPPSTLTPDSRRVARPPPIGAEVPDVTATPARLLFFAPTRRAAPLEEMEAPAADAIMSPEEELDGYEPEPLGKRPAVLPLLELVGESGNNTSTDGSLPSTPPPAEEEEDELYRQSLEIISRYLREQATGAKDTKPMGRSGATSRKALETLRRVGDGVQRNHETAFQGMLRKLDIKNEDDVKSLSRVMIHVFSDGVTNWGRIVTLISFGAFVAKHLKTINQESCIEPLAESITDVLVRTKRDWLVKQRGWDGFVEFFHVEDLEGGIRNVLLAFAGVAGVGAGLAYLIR
MCL1 BIM primary – disrupts human MCL1 binding to BIM-BH3 peptide; inhibition, % at 10.9 µM; 0.68% of 320,000 active; GST-MCL1 / FITC-Bim-BH3 fluorescence polarization; Q07820;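 active means inhibition above the mean inhibition of all tested compounds plus 3 SD, set per campaign, cut at about 40% in these data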;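 further: 0% = DMSO wells and 100% = unlabeled Bim-BH3 peptide control; higher means more loss of mP so more displacement of Bim peptide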
Bim-Mcl-1 – human Bim-Mcl-1 interaction inhibition; Bead-based flow cytometry, Bim peptide-Mcl-1 binding; inhibition, % at 10 µM; Q07820; 0.1% of 190,000 active; AID 1009; in the data active means inhibition above about 40%;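 further: 0% = no compound tracer wells and 100% = peptide blocker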
Mcl1-Noxa inh – disrupts binding of human Mcl-1 to Noxa peptide; Q07820; TR-FRET Mcl-1/Noxa peptide binding, 2 h; inhibition, % at 21.7 µM; 1.5% of 220,000 active; AID 1022;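 active means compounds that cut the protein-peptide binding signal by more than 50% relative to plate controls in a single-dose test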;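 further: His-tagged Mcl-1 with rhodamine Noxa BH3 peptide and terbium anti-His antibody; 0% = Mcl-1 plus Noxa peptide wells and 100% = peptide-only wells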
GLD-1 RNA inh – GLD-1-TGE RNA interaction inhibition (C. elegans). purified GLD-1 + fluorescein TGE RNA, fluorescence polarization. Q17339. inhibition, % at 5.96 µM. AID 2280. 0.44% of 320,000 active;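 active means percent inhibition above a per-plate cutoff, the plate mean of test compounds plus 3 SD, cut at about 30% in these data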;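 further: 0% = DMSO wells with GLD-1 and probe and 100% = wells lacking GLD-1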
Bcl-xL primary – Bcl-xL (human) inhibition; AID 2129; 0.7% of 320,000 active; Q07817; GST-Bcl-xL / FITC-Bim BH3 peptide fluorescence polarization; inhibition, % at 10.9 µM;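 active means inhibition above the mean of all tested compounds plus 3 SD, cutoff set per campaign, cut at about 30% in these data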;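 further: 0% = DMSO wells and 100% = unlabeled Bim-BH3 peptide competitor; inhibitors lower millipolarization by displacing the labeled peptide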
Target sequence (Q07817 whole entry, looked up): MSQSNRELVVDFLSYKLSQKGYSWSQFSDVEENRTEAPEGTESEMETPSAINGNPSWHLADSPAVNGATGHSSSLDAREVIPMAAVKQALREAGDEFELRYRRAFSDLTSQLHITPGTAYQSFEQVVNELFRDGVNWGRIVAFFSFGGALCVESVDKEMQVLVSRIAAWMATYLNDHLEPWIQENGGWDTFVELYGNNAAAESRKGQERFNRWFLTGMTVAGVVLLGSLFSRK
Active calls of the source: *; · = no result given.

SMILES	Mcl1 Bid PPI	MCL1 BIM primary	Bim-Mcl-1	Mcl1-Noxa inh	GLD-1 RNA inh	Bcl-xL primary
Cc1ccc2oc(-c3ccc(C)c(NC(=S)NC(=O)c4cccs4)c3)nc2c1	53*	7	-4	38	0	2
Cn1c(SCC(=O)N=Nc2c(O)[nH]c3ccccc23)nc2ccccc21	83*	10	-7	42	-5	4
Cc1cc(C)c(C#N)c(N2CCN(CCOc3ccc(Cl)cc3)CC2)n1	-25	3	0	4	5	11
O=C(O)c1ccc(/C=N/NC(=O)c2ccc(CN3c4cccc5cccc(c45)S3(=O)=O)cc2)cc1	-29	4	·	30	-2	9
CCOC(=O)c1sc2nc3c(SCC(=O)O)cc(C(=O)c4cc(F)ccc4O)cn3c(=O)c2c1C	-130	33	1	86*	4	8
O=S(=O)(c1ccc(-c2ccon2)s1)N1CCN(CCN2CCOCC2)CC1	-8	11	·	-2	-9	7
O=C(NCc1nnc(SCC(=O)N2CCCC2)o1)c1cccc(C(F)(F)F)c1	·	-2	·	·	2	4
COc1ccc(C(=O)Nc2ccc(S(=O)(=O)Nc3cc(C)nc(C)n3)cc2)c(OC)c1	-15	-9	-4	63*	2	-6
Cc1ccc(-c2nnc(SCC(=O)Nc3sc(C)c(C)c3C#N)n2C)cc1	13	-7	-2	3	-11	-9
O=C(Nc1ccc2oc(=O)ccc2c1)c1ccc(-c2cccc(Cl)c2)o1	66*	-11	·	21	1	-10
CCOc1ncccc1C(=O)OCC(=O)NCc1cccs1	·	·	·	·	3	·
CC(=O)Nc1sc(C)c(C)c1C(=O)OCC(=O)N(CC(C)C)c1c(N)n(Cc2ccccc2)c(=O)[nH]c1=O	·	-6	·	·	-2	-3
Cn1cc(Cl)c(C(=O)Nc2nc3ccc(Cl)cc3s2)n1	-10	7	0	-24	1	2
CC(C)OC(=O)Nc1ccc2c(c1)N(C(=O)N1CCN(C)CC1)c1ccccc1CC2	12	7	·	51*	1	12
COc1ccc(-c2csc(NC(=O)/C(N=Nc3ccccc3)=C(\C)O)n2)cc1	-33	-2	41*	9	-7	-1
CC(=O)c1ccc(N2CCN(C(=O)c3cc(S(=O)(=O)N4CCOCC4)ccc3C)CC2)cc1	·	·	·	·	4	·
COCCn1c(SCC(=O)Nc2ccc3[nH]c(=O)[nH]c3c2)nc2ccccc21	·	·	·	·	-2	·
O=c1cc(CO)oc(C(Nc2ccccn2)c2ccccc2F)c1O (stereo not drawn)	·	19	·	·	8	-2
COc1ccc2[nH]c(=O)cc(C(=O)O)c2c1	-53	2	-3	33	4	-2
CC1(C)CC(=O)C2=C(C1)N(c1cccc(O)c1)C1=C(C2)C(=O)CC(C)(C)C1	-26	74*	-2	20	40*	81*
CN(C)C(=O)COc1ccc(S(=O)(=O)c2ccc(OCC(=O)N(C)C)cc2)cc1	·	-5	·	·	7	-3
O=C(Oc1ccc(C(=S)N2CCC(O)CC2)cc1)c1ccc(Cl)cc1	-51	4	-1	17	7	100*
COc1ccc(/C=C/C2=CC(C)(C)NC(=S)N2)cc1	-57	-2	-3	6	-3	-4
CCOC(=O)c1c(CSC(=N)N)n(-c2ccc(Br)cc2)c2cc(Br)c(OC(C)=O)cc12	0	·	7	65*	·	·
Cc1ccccc1C(=O)N1CC(=O)Nc2ccc(F)cc2C1c1ccc(F)cc1 (stereo not drawn)	·	0	·	·	-1	86*
SMILES	Mcl1 Bid PPI	MCL1 BIM primary	Bim-Mcl-1	Mcl1-Noxa inh	GLD-1 RNA inh	Bcl-xL primary
Clc1ccc(C2=NNC(=NCc3ccc4c(c3)OCO4)SC2)cc1	10	0	-4	62*	-1	1
COC(=O)c1cccc(NC(=O)Nc2ccccc2OC)c1	-24	1	0	18	2	2
CN(C)c1ccc(NC(=O)c2cccc(N3C(=O)C4C5C=CC(C5)C4C3=O)c2)cc1 (stereo not drawn)	-74	0	-2	80*	-2	3
Cc1nc2ccccc2c2oc(C(=O)Nc3ccc(C(C)C)cc3)cc12	3	3	-9	6	11	4
Oc1ccc(C(c2nnnn2C2CCCC2)N2CCc3ccccc3C2)cc1 (stereo not drawn)	-11	11	1	25	5	10
CC(C)CN(C(=O)COC(=O)c1ccc(Br)cc1)c1c(N)n(Cc2ccccc2)c(=O)[nH]c1=O	·	-1	·	·	3	-2
CCOc1ccc(C(=O)Nc2cccc(C(=O)O)c2)cc1Cl	-29	-6	3	-1	2	1
CCCN(C(=O)Cn1nc(C)c([N+](=O)[O-])c1C)c1c(N)n(Cc2ccccc2)c(=O)[nH]c1=O	·	-16	·	·	-1	-11
CCOC(=O)c1ccccc1NC(=O)COC(=O)C1CCN(S(=O)(=O)c2ccccc2C(=O)OC)CC1	·	0	·	·	0	6
CCC1=C/C(=C/N(C)c2ccccc2)C(=O)S1	-95	31	-57	8	29	31*
CC(CNC(=S)Nc1cc(F)cc(F)c1)CSc1ccc(Cl)cc1 (stereo not drawn)	-55	10	4	25	4	3
CCC(=O)Nc1cc(C)c(NC(=O)CCc2ccccc2)cn1	-23	44*	1	-11	37*	49*
CCOc1ccc(CN2CCNC(=O)C2CC(=O)NCCc2ccccn2)cc1 (stereo not drawn)	-17	8	-2	9	12	14
Oc1ccc(N2CCN(c3ncnc4sc(-c5ccccc5)cc34)CC2)cc1	15	·	2	87*	·	·
O=C(O)c1ccc(N=Cc2c(O)ccc3oc4c(c23)CCCC4)cc1	-16	4	·	20	10	4
CCCn1cc(CN2CCc3ccc(NC(=O)C4CCCO4)cc3C2)c(C)n1 (stereo not drawn)	·	7	·	·	3	9
CC(C)OC(=O)c1ccccc1C(=O)c1ccc(N)c([N+](=O)[O-])c1	-59	-5	4	61*	0	1
CC(=O)Nc1sc(N/N=C/c2ccc(O)cc2)nc1-c1ccc(C)cc1	-85	2	·	89*	-5	4
CN(C)c1ccc2c3c(cccc13)C(=O)N(c1ccccc1)C2=O	-14	77*	-2	1	69*	81*
C/C(Cc1ccccc1)=N\NC(=O)CNC(=O)c1ccc(F)cc1	·	0	·	·	3	0
CCOc1ccc(CCNC(=O)C2CCCN(c3ncnc4c3nc3n4CCCCC3)C2)cc1 (stereo not drawn)	·	1	·	·	3	1
O=C(N/N=C/c1cc(Cl)ccc1O)c1ccc(Br)cc1	-25	5	2	63*	-5	0
O=C(NCC1CCN(c2ccc(S(=O)(=O)N3CCOCC3)cc2)CC1)Nc1ccccc1F	·	1	·	·	-4	4
O=C(O)c1ccccc1N/N=C/c1c(Sc2nnnn2-c2ccccc2)nc2ccccn2c1=O	-24	-48	·	78*	-45	-26
Cc1ccc(/C=C2\Oc3c(ccc(O)c3CN3CCN(CCO)CC3)C2=O)cc1	-10	37	0	7	-2	48*
Cc1ccc(C(=O)N2CCCCC2)cc1NC1=C(Cl)C(=O)N(Cc2ccccc2)C1=O	·	7	·	·	2	4
COc1cccc(N(CC(=O)N2CCN(C)CC2)S(=O)(=O)c2ccccc2)c1	60*	2	1	4	2	-2
